This is a sample that favours compounds with a hit; in the whole collection about 4.6% have one here.
tim10-1 inh = inhibits growth of tim10-1 mutant yeast; inhibition, % at 20 µM; AID 463190; S. cerevisiae tim10-1 ts strain growth, BacTiter-Glo, 24 h; actives 2.2% (n = 330,000);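 active = inhibition of at least 40%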;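 also: mutant grown at 25 °C; 0% = DMSO wells with yeast and 100% = wells holding no yeast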
NALP3 yeast inh = inhibitors of NALP3 inflammasome in yeast. Yeast reconstituted NLRP3/ASC/caspase-1, beta-gal luminescence, 24 h. inhibition, % at 10 µM. actives 0.39% (n = 330,000). AID 2825;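 active = inhibition of 50% or more; inactive = inhibition below 50%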;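 also: plate controls were induced DMSO wells for no effect and uninduced yeast grown without galactose for full effect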
SKKanGAS inh = SKKanGAS growth inhibition. S. pyogenes SKKanGAS, kanamycin growth, BacTiter-Glo, 6 h. inhibition, % at 7.5 µM. actives 1.3% (n = 300,000). AID 1662;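 active = mean replicate score, as percent of positive control median, at least 50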;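 also: strain carries kanamycin resistance gene driven by streptokinase promoter and grows in 40 µg/ml kanamycin; loss of luminescence reflects streptokinase promoter inhibition or plain growth inhibition; 0% = median of DMSO wells and 100% = positive control at its reference dose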
TIM10 inh = inhibits growth of TIM10 yeast strain. S. cerevisiae TIM10 strain growth, BacTiter-Glo luminescence, 24 h. inhibition, % at 10 µM. actives 1.4% (n = 330,000). AID 463195;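 active = inhibition of 40% or more at the single tested concentration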;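 also: wild-type TIM10 isogenic control strain grown at permissive 25 °C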
tim23-1 inh = inhibits growth of tim23-1 mutant yeast; AID 463212; actives 1.3% (n = 330,000); S. cerevisiae tim23-1 growth, BacTiter-Glo luminescence, 24 h; inhibition, % at 20 µM;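 active = growth inhibition of the mutant yeast at or above 50%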;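 also: temperature-sensitive mutant grown at 25 °C; plate controls were DMSO-treated mutant yeast for no effect and medium wells lacking yeast for full effect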
Active calls of the source: *; nt = no result shown.

SMILES	tim10-1 inh	NALP3 yeast inh	SKKanGAS inh	TIM10 inh	tim23-1 inh
O=C(NNC1=Nc2cccc3cccc1c23)c1ccc(Br)cc1	nt	nt	114.0*	nt	nt
Cc1cc(C)c(OCC(=O)Nc2nc(-c3ccccn3)cs2)c(C)c1	-30.5	2.0	97.5*	9.9	9.7
C=C[C@@H]1c2cc(C)ccc2N(S(=O)(=O)c2ccc(C)cc2)[C@H](c2ccccc2)C1(C#N)S(=O)(=O)c1ccccc1 (some centres not stated)	16.5	-30.5	nt	13.8	17.7
CCCCNc1c(-c2cccc(-c3cc(C(C)=O)cs3)c2)nc2ccc(C)cn12	31.3	22.2	52.6*	17.2	26.1
CC(C)(C)N(Cc1ccccc1)C(=O)COC(=O)C1=NN(c2ccccc2)C(=O)CC1	16.9	20.7	nt	7.3	27.3
COc1ccc2ccc3c(c2c1)N=C[C@]1(O3)N(C)c2ccccc2C1(C)C	7.4	7.5	55.8*	14.6	9.1
CCn1cc(C(=O)NCc2ccc3c(c2)OCO3)c(=O)c2cc(F)c(N3CCN(C(=O)c4ccco4)CC3)cc21	23.5	21.4	53.5*	8.4	19.8
Cc1ccccc1OCC(=O)Nc1nc(-c2ccncc2)cs1	25.8	0.7	nt	21.5	25.5
Cc1[nH]n(-c2ccccc2)c(=O)c1/C=N/NC(=O)c1ccccc1F	9.4	4.3	90.3*	-2.3	-0.3
COc1ccccc1-c1cn[nH]c1-c1ccc(OCc2ccccc2)cc1O	-3.3	11.8	48.0	28.8	29.4
CC1=NOC(=O)/C1=C/c1ccc(N(C)C)cc1	10.0	9.9	-1.4	-14.0	28.3
Cc1cc(C)c2nc(N3C(=O)C(O)=C(C(=O)c4ccco4)C3c3ccco3)sc2c1 (configuration not stated)	5.6	3.9	78.4*	-0.7	26.6
O=C(COc1ccc2c3c(c(=O)oc2c1)CCCC3)NCCCn1ccnc1	-2.4	-3.6	1.5	-5.5	18.2
O=C(c1ccc(NS(=O)(=O)c2ccccc2)cc1)N1CCOCC1	15.3	-12.4	1.1	-9.1	12.1
Cc1ccc(C)c(NC(=S)NNC(=O)c2csc(C)c2C)c1	24.7	0.7	-0.5	25.9	26.2
C=CCn1c(-c2cccs2)nc2ccccc21	4.3	26.0	nt	-13.8	10.3
COc1ccc([C@H]2CC(=O)C=C(c3ccc4[nH]ccc4c3)C2)cc1OC	20.1	11.9	nt	20.1	34.2
COC(=O)c1ccc2nc(NC(=O)C3CCCCC3)sc2c1	12.7	18.1	-15.6	-1.9	4.6
COc1ccc(OS(=O)(=O)c2c(C)noc2C)cc1	0.4	13.5	8.8	9.0	-0.7
CC(C)(C)N(Cc1ccccc1)C(=O)COC(=O)/C=C/c1ccc2c(c1)OCO2	7.8	13.3	nt	7.0	3.0
O=C(Nc1ccc(Cl)cc1)N1CCN(c2ccc3nnc(-c4ccc(F)cc4)n3n2)CC1	10.4	23.6	63.3*	8.5	8.0
COc1ccc(-c2nc(SCc3ccccc3)n(C(=O)c3ccco3)n2)cc1	6.8	17.5	4.8	2.5	12.3
O=C(Cc1cccs1)Nc1cccc(-c2nc3cc4ccccc4cc3[nH]2)c1	nt	nt	71.9*	nt	nt
O=C(OCc1ccccc1)c1ccc2c(c1)-c1ccccc1C2=O	27.1	6.5	55.3*	8.0	18.2
CCOC(=O)c1cc(/C(C)=N/OC(=O)c2ccc(C(C)(C)C)cc2)on1	-12.0	18.5	0.2	-13.3	18.2
SMILES	tim10-1 inh	NALP3 yeast inh	SKKanGAS inh	TIM10 inh	tim23-1 inh
CCCCNc1c(-c2ccc(OC)c(SC3CCCCC3)c2)nc2cc(C)ccn12	35.4	16.5	72.0*	3.1	-4.7
Cc1c(CCC(=O)O)c(=O)oc2c(C)c(OCc3cc4c(cc3Cl)OCO4)ccc12	12.5	3.0	67.2*	11.6	9.8
CCN(CC)c1cccc(OC(=O)c2cccnc2Cl)c1	-0.4	7.3	0.2	6.5	23.4
O=C(Nc1ccccc1N1CCOCC1)c1ccco1	-4.7	-21.4	-2.2	10.9	-1.5
O=C(NNC(=S)NC(=O)c1ccc(Br)cc1)c1cccc([N+](=O)[O-])c1	-16.8	31.3	102.3*	-16.3	-18.0
CCOC(=O)c1ccc(-c2ccc3c(=O)c4ccccc4n(C)c3c2)cc1F	-6.2	24.2	64.7*	-13.5	-14.8
CCN(Cc1ccccc1)S(=O)(=O)c1ccc(C(=O)Nc2nnc(-c3ccccc3OC)o2)cc1	32.8	6.0	93.6*	0.7	12.7
Cc1ccc(S(=O)(=O)N2CCCCC2)cc1C(=O)N(CCc1ccccc1)Cc1ccccc1	24.7	5.4	-4.5	12.9	36.0
CCOC(=O)c1cc(C)sc1NC(=O)CSC1=NCCS1	4.9	20.0	-9.7	-4.7	19.5
CCC(C)Sc1ccc(-c2nc3cnccn3c2NC2CCCCC2)cc1 (configuration not stated)	22.3	21.4	93.1*	16.2	24.8
COc1ccccc1N1CCN(S(=O)(=O)c2cc(Br)cnc2N)CC1	11.2	11.6	4.4	15.4	14.7
COc1ccc2oc(C(=O)Nc3nc(-c4ccccn4)cs3)c(C)c2c1	5.6	6.5	84.5*	-3.5	8.5
COc1ccc(-c2nc3ccccn3c2NC2CCCCC2)cc1SC1CCCCC1	39.3	32.7	82.6*	26.9	47.8
Cc1nn2c(COc3ccc(NC(=O)c4ccccc4)cc3)nnc2c2ccccc12	10.8	-6.1	94.0*	5.1	8.6
COc1ccccc1N1CCN(C(=O)c2cc(-c3ccc(F)cc3)on2)CC1	30.3	19.3	-1.8	27.5	49.3
CN1Cc2cc(C(=O)c3cc(Cl)cc(CSc4ncccn4)c3O)cnc2NC1=O	15.5	23.7	50.4*	23.0	16.6
CCN1CCN(C2=C(NS(=O)(=O)c3ccccc3)C(=O)c3ccccc3C2=O)CC1	3.8	26.3	3.1	15.0	9.4
Clc1ccccc1OCCCCn1ccnc1	30.6	7.9	58.7*	12.5	16.8
Cc1ccc(S(=O)(=O)N2CCOCC2)cc1C(=O)Nc1ccc2c(c1)OCCO2	6.0	8.6	nt	10.9	1.7
O=C(Nc1nc(-c2nc3ccccc3s2)cs1)C1COc2ccccc2O1 (configuration not stated)	4.8	18.1	75.8*	10.9	2.6
O=C(CCc1ccccn1)N1CCCC(N2CCN(c3cccc(C(F)(F)F)c3)CC2)C1 (configuration not stated)	2.0	2.8	1.3	-2.3	6.5
CCOC(=O)C1CCN(C(=O)COC(=O)c2c(C)c(CC)nc3ccccc23)CC1	16.7	8.5	nt	18.2	32.7

Bioassay records (PubChem)
